Sampled rows, rich in hits. Any-hit rate of the full collection: about 4.7%.
D3 ag – agonists of human D3 dopamine receptor; max activation, %; AID 652048; P35462; D3R DiscoveRx beta-arrestin cells, luminescence, 90 min; hit rate 0.58% among 410,000; in the data active means max activation above about 30%; further: 0% is about no effect
Target sequence (P35462 whole entry, looked up): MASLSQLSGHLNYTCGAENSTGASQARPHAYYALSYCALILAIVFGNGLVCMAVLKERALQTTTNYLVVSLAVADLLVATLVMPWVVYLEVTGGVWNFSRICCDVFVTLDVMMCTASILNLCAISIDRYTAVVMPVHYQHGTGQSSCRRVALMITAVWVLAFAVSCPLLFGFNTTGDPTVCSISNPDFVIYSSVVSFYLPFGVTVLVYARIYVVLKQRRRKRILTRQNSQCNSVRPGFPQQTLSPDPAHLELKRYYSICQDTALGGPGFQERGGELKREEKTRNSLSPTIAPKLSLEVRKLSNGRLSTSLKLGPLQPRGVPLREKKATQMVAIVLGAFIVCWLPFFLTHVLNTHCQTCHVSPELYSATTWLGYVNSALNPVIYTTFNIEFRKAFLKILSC
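Agonist mode: compounds and dopamine controls were applied to plated cells for 90 min at 37 degrees C after an overnight attachment at 1500 cells/well. Luminescent read-out followed 30 - 60 minutes at room temperature with DiscoveRx detection reagent.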
HepG2 tox-1 – kills HepG2 cells in TGF-b inhibitor counter-screen; HepG2 CAGA-GFP viability, ATP luminescence, 18 h; Potency, µM (top dose mostly 46.1 µM), inactives show at the highest dose activity change, negative = cytotoxicity, usual class: cytotoxic; hit rate 0.76% among 410,000; further: potency means the concentration at half of the fitted maximal effect
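HepG2 CAGA-GFP cells (1000/well, DMEM with 1% FBS) received compound, then TGF-beta at 500 pg/mL final, and were incubated 18 hours at 37 degrees C. Viability was read by CellTiter-Glo luminescence. Media-only wells were set as complete cell-killing and DMSO as no toxicity.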
S2 tox – reduces viability in counter-screen for ATXN expression inhibitors; S2 cells (HEK-293 line with an ATXN2-luciferase reporter) viability, CellTiter-Fluor protease fluorescence, 24 h; Potency, µM (highest dose often 56.7 µM), usual class: cytotoxic; hit rate 0.49% among 400,000; further: potency means the concentration at half of the fitted maximal effect; nearly all actives have a fitted effect of over 40% in size
ATXN2 expr inh – inhibitors of ATXN2 expression; AID 1745845; HEK-293 ATXN2-luciferase reporter, luminescence, 24 h; hit rate 0.72% among 360,000; Potency, µM (titrated, usually from 57 µM), without a hit: at the top dose activity change, negative = inhibition, hits mostly inhibitors; further: potency means the concentration at half of the fitted maximal effect; on the % scale 0 is the no-effect control and ±100 the full control effect; nearly all actives have a fitted effect of over 55% in size
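qHTS (up to 57 uM final) was run with 24 h compound exposure of reporter cells at 37 °C. Each well was multiplexed: SteadyGlo luminescence measured ATXN2-luciferase expression after a fluorogenic Gly-Phe-AFC viability readout (25 uM final).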
TGFb inhibitor – blocks TGF-b signaling; HepG2 CAGA-GFP TGF-b/SMAD3 reporter, GFP fluorescence, 18 h; TGF-beta stimulated, 500 pg/mL final; Potency, µM (series often up to 46.1 µM), for inactives: at the highest dose activity, negative = inhibition, usual class: inhibitors; hit rate 1.2% among 410,000; further: potency means the concentration at half of the fitted maximal effect; on the % scale 0 is the no-effect control and ±100 the full control effect; nearly all actives have a fitted effect of over 65% in size
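HEPG2 CAGA-GFP reporter cells (1000/well, DMEM with 1% FBS) received compounds, then recombinant TGF-beta at 500 pg/mL final for 18 hours at 37 degrees C. Per-cell GFP summed per well was normalised to unstimulated and stimulated DMSO controls before curve fitting.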
DRD3 antagonist – antagonists of human D3 dopamine receptor; P35462; AID 652054; hit rate 2.5% among 360,000; max response, negative = inhibition, %; D3R cells, DiscoveRx beta-arrestin luminescence, antagonist mode; hits give low values; in the data active means max response below about -50%; inconclusive means no clear call, values can overlap the other calls; further: on the % scale 0 is the no-effect control and ±100 the full control effect
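Cells plated overnight at 1500 cells/well, then exposed to library compounds with dopamine controls for 90 minutes at 37 degrees C. DiscoveRx reagent added for 30–60 minutes at room temperature; luminescence read, quantitative HTS format.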
TGFb CAGA inh – confirmation of TGF-b signaling inhibitors in HepG2 reporter cells. shares compounds with TGFb inhibitor. HepG2 CAGA-GFP TGF-b reporter, GFP fluorescence, 18 h; cells stimulated with TGF-beta, 500 pg/mL. Potency, µM (doses to about 46.1 µM), without a hit: top-dose activity, negative = inhibition, hits mostly inhibitors. hit rate 63% among 1,600; further: potency means the concentration at half of the fitted maximal effect; on the % scale 0 is the no-effect control and ±100 the full control effect; nearly all actives have a fitted effect of over 65% in size
HepG2 tox-2 – HepG2 cytotoxicity, TGF-b inhibitor counterscreen; hit rate 27% among 1,600; HepG2 CAGA-GFP viability, ATP luminescence, 18 h; cells stimulated with TGF-beta, 500 pg/mL; Potency, µM (highest dose often 46.1 µM), for the others: top-dose activity, negative = cytotoxicity, actives largely listed as inhibitors; shares compounds with TGFb inhibitor; further: potency means the concentration at half of the fitted maximal effect; on the % scale 0 is the no-effect control and ±100 the full control effect; nearly all actives have a fitted effect of over 70% in size
TGFb CCL64 inh – blocks TGF-b signaling in CCL64 reporter cells; shares compounds with TGFb inhibitor; hit rate 41% among 1,600; Potency, µM (highest dose often 46.1 µM), inactives show top-dose activity, negative = inhibition, usual class: inhibitors; CCL64 CAGA-GFP reporter, TGF-b stimulated, GFP fluorescence, 18 h; further: potency means the concentration at half of the fitted maximal effect; nearly all actives have a fitted effect of over 65% in size
TGFb COP inh – TGF-b inhibition validated with COP promoter; shares compounds with TGFb inhibitor; HepG2 COP-GFP TGF-b reporter, GFP fluorescence, 18 h; cells stimulated by added recombinant TGF-beta; Potency, µM (doses to about 46.1 µM), for inactives: top-dose activity, negative = inhibition, usual class: inhibitors; hit rate 3% among 1,600; AID 720537; further: potency means the concentration at half of the fitted maximal effect; nearly all actives have a fitted effect of over 70% in size
* marks the source's active call; other numbers are inactive results. Unless noted, the call rests on the fitted dose curve; in most records, active means well fitted curve in the direction sought with a large enough effect; inconclusive means small, poorly fitted or top-dose-only effect, or another doubt; inactive means no such curve, though single readings can be large; an effect the other way counts as inactive or inconclusive.

Screening Cc1ccnc(NCc2cc(Cl)cc(Cl)c2O)c1 returned D3 ag -4, HepG2 tox-1 -25%, S2 tox inconclusive, TGFb inhibitor -2% and DRD3 antagonist -17.
For CCc1nc2c(OCCOC)cccn2c1N(C)C(=O)c1ccc(C)cc1 the results were D3 ag -2, HepG2 tox-1 -1%, S2 tox inactive, ATXN2 expr inh -3%, TGFb inhibitor 11% and DRD3 antagonist -18.
COC(=O)c1sc(NC(=O)c2cc(-c3ccccc3)nc3ccccc23)c(C#N)c1C was read as D3 ag 14, HepG2 tox-1 -46%, S2 tox inconclusive, ATXN2 expr inh inconclusive, TGFb inhibitor 5µM*, DRD3 antagonist 4, TGFb CAGA inh 4.6µM*, HepG2 tox-2 inconclusive, TGFb CCL64 inh 3.3µM* and TGFb COP inh 45%.
Screening CCOc1cc(NC(=O)c2ccccn2)c(OCC)cc1NC(=O)c1ccc(C)cc1 returned D3 ag -1, HepG2 tox-1 5%, S2 tox inactive, TGFb inhibitor -2% and DRD3 antagonist 37.
Screening Cc1cc2nn(-c3ccc(Cl)cc3)nc2cc1N returned D3 ag 1, HepG2 tox-1 -37%, TGFb inhibitor 0.79µM*, DRD3 antagonist -6, TGFb CAGA inh 6.5µM*, HepG2 tox-2 2.6µM*, TGFb CCL64 inh 6% and TGFb COP inh 40%.
`COc1cc2nc(SCc3ccc(C(F)(F)F)cc3)n(Cc3cccs3)c(=N)c2cc1OC` gave D3 ag 3, HepG2 tox-1 2%, TGFb inhibitor -2% and DRD3 antagonist 37.
`Cc1ccc2nc(/C(C#N)=C\c3ccc([N+](=O)[O-])o3)[nH]c2c1` gave D3 ag 26, HepG2 tox-1 5µM*, ATXN2 expr inh 5.6µM*, TGFb inhibitor inconclusive, DRD3 antagonist -27, TGFb CAGA inh 16µM*, HepG2 tox-2 6.5µM*, TGFb CCL64 inh 4.6µM* and TGFb COP inh 5%.
Screening CN(C)CCN1CCN(c2cccc(Cl)c2)C1=O returned S2 tox inactive and ATXN2 expr inh 17%.
`Cn1c(C(=O)NCCCN2CCOCC2)cc2c(=O)n(C)c3ccccc3c21` gave D3 ag -2, HepG2 tox-1 -9%, S2 tox inactive, ATXN2 expr inh -10%, TGFb inhibitor 1% and DRD3 antagonist 15.
`OCC1(Cc2ccccc2)CCN(Cc2cnc(-c3ccc(Cl)cc3)nc2)CC1` gave D3 ag -15, HepG2 tox-1 16µM*, S2 tox inactive, ATXN2 expr inh 22%, TGFb inhibitor 8.9µM*, DRD3 antagonist 6, TGFb CAGA inh -10%, HepG2 tox-2 inconclusive, TGFb CCL64 inh 0% and TGFb COP inh 36%.
For CN(C)C(=O)c1cccc(-c2cnc3c(NC=O)cc(-c4ccccc4Cl)cn23)c1 the results were D3 ag 13, HepG2 tox-1 -17%, S2 tox 11µM*, ATXN2 expr inh -24%, TGFb inhibitor 13µM*, DRD3 antagonist 8, TGFb CAGA inh 16µM*, HepG2 tox-2 -15%, TGFb CCL64 inh inconclusive and TGFb COP inh 34%.
CC1=C(C(=O)N(C(C)C)C(C)C)CC(CC(=O)NCc2cccs2)C(=O)N1Cc1ccc(F)cc1 (centres undefined) was read as D3 ag 0, HepG2 tox-1 -3%, S2 tox inactive, ATXN2 expr inh -5%, TGFb inhibitor inconclusive and DRD3 antagonist -6.
Screening COc1ccc(NC(=O)Nc2ccc(O)c3ccccc23)cc1 returned D3 ag 33*, HepG2 tox-1 -131%, S2 tox inconclusive, ATXN2 expr inh inconclusive, TGFb inhibitor 6.3µM*, DRD3 antagonist -27, TGFb CAGA inh inconclusive, HepG2 tox-2 -21%, TGFb CCL64 inh 16µM* and TGFb COP inh 0%.
For NC(=O)CC(NC(=O)Cc1ccc(Br)cc1)c1ccc(N2CCN(c3ccccn3)CC2)c([N+](=O)[O-])c1 (centres undefined) the results were D3 ag -1, HepG2 tox-1 -58%, S2 tox inconclusive, ATXN2 expr inh inconclusive, TGFb inhibitor 7.9µM*, DRD3 antagonist 22, TGFb CAGA inh inconclusive, HepG2 tox-2 inconclusive, TGFb CCL64 inh 0% and TGFb COP inh 0%.
O=C(Nc1ccc(N2CCCCC2)c(S(=O)(=O)Nc2ccccc2Cl)c1)c1cccnc1 was read as D3 ag -18, HepG2 tox-1 -8%, S2 tox inactive, ATXN2 expr inh 0%, TGFb inhibitor 13µM*, DRD3 antagonist -4, TGFb CAGA inh inconclusive, HepG2 tox-2 inconclusive, TGFb CCL64 inh inconclusive and TGFb COP inh 62%.
For CCOC(=O)C#CC(CCc1ccccc1)OS(N)(=O)=O (centres undefined) the results were D3 ag -5, HepG2 tox-1 -28%, S2 tox inactive, ATXN2 expr inh 9%, TGFb inhibitor 0.71µM*, DRD3 antagonist -19, TGFb CAGA inh -29%, HepG2 tox-2 -6%, TGFb CCL64 inh inconclusive and TGFb COP inh -22%.
`O=C(NC(c1ccc(-c2ccccc2)cc1)c1cnccn1)C1CCN(Cc2cccs2)CC1` (centres undefined) gave D3 ag -16, HepG2 tox-1 -27%, S2 tox inconclusive, ATXN2 expr inh -18%, TGFb inhibitor 13% and DRD3 antagonist 8.
